Screening data as filed in PubChem.
An excerpt weighted towards active compounds, which were near 2.4% of everything screened.
CHO-K1 Ca antag = M1 antagonist counterscreen hit in parental CHO-K1 cells | ATP-induced calcium, Fluo-8 fluorescence | inhibition, % at 3 µM | actives 0.6% (n = 360,000) | AID 602250;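 active = inhibition above a per-plate cutoff, the plate's mean sample inhibition plus 3 SD, cut at about 24% in these data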;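 note: 0% = DMSO plus EC80 ATP and 100% = DMSO alone without ATP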
M1 PAM = positive allosteric modulators of human M1 muscarinic receptor. actives 0.088% (n = 360,000). P11229. activation, % at 3 µM. CHO-K1 hM1, Fluo-8 calcium fluorescence, ACh EC20; 0% = ACh EC20, 100% = maximal ACh; in the data active = activation above about 19%, passing the limit was not always enough
Target sequence (P11229 whole entry, looked up): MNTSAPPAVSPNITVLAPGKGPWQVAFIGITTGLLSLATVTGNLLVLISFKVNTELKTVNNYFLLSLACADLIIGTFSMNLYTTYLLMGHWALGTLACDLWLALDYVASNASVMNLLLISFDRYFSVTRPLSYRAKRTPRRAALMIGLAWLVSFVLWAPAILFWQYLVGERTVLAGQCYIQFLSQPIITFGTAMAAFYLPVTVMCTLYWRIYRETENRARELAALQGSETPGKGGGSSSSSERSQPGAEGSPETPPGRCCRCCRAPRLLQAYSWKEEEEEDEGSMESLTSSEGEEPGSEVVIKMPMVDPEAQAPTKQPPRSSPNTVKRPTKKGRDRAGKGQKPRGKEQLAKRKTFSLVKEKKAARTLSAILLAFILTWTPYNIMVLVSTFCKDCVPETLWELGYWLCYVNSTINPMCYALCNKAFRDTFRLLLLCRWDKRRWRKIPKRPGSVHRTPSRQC
M1 antag = antagonists of human M1 muscarinic receptor | P11229 | CHO-K1 hM1, Fluo-8 calcium fluorescence, ACh EC80 antagonist | inhibition, % at 3 µM | actives 1.3% (n = 360,000);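 active = percent inhibition above its own plate's cutoff, namely the mean of that plate's compound wells plus 3 SD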;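 note: peak over basal fluorescence ratio during 140 s after agonist addition; 0% = ACh EC80 plus DMSO and 100% = DMSO alone without agonist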
CHO-K1 Ca PAM = counter-screen for M1 PAMs: effect in parental CHO-K1 cells; activation, % at 3 µM; actives 0.02% (n = 360,000); ATP EC20, Fluo-8 calcium fluorescence; 0% at ATP EC20, 100% at ATP max;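 active = activation above the run cutoff, the mean activation of all test compounds plus 3 SD, cut at about 40% in these data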;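 note: peak over basal fluorescence ratio in a 140 s read after ATP addition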
CHRM1 agonist = activates human CHRM1 receptor; P11229; CHO-K1 hM1, Fluo-8 calcium fluorescence, agonist mode; 0% DMSO, 100% acetylcholine EC100; activation, % at 3 µM; actives 0.33% (n = 360,000); AID 588814;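 active = activation above the run's mean compound activation plus 3 SD, cut at about 16% in these data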;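 note: peak over basal fluorescence ratio within a 140 s kinetic read after compound addition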
CHO-K1 Ca ag = nonselective activator or artifact in parental CHO-K1 cells; Fluo-8 calcium fluorescence; scaled to maximal ATP response, vehicle zero; activation, % at 3 µM; actives 0.48% (n = 360,000); in the data active = activation above about 15%;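 note: untransfected CHO-K1 host cells lacking M1 receptor as counterscreen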
An asterisk follows results filed as active.

SMILES | CHO-K1 Ca antag | M1 PAM | M1 antag | CHO-K1 Ca PAM | CHRM1 agonist | CHO-K1 Ca ag
CC(=O)c1ccc(NS(=O)(=O)c2ccc(C(C)(C)C)cc2)cc1 | -5 | -5 | 9 | 3 | -3 | 7
CCOc1cc(S(=O)(=O)NCc2cccs2)ccc1Cl | 11 | -12 | -4 | -1 | -4 | 1
CN(C)C(CNc1ncnc2sccc12)c1ccccc1 (stereo not given) | 5 | -33 | 47* | -14 | -14 | 0
COC(=O)Cc1cc(=O)oc2cc(O)ccc12 | 17 | -2 | 7 | -13 | -3 | 0
CCN(CC)CC(=O)N1N=C(c2cccs2)CC1c1ccco1 (stereo not given) | 0 | -21 | 51* | -6 | -5 | 0
CCOC(=O)c1ccccc1-n1c(C)cc(C2N=C(N)Nc3nc4ccccc4n32)c1C (stereo not given) | -14 | -37 | 81* | 4 | -15 | 1
CCCC(=O)Nc1cc(-c2nn(C)c(=O)c3ccccc23)ccc1OC | 24* | 10 | 2 | -2 | -3 | -1
COc1cc(/C=C2\S/C(=N/S(=O)(=O)c3ccccc3)NC2=O)c([N+](=O)[O-])cc1OC | 27* | 11 | -7 | -7 | 3 | 2
CS(=O)(=O)Nc1cccc(NC(=O)c2cccc3c(-c4cccc(C(N)=O)c4)coc23)c1 | -3 | -13 | 31* | 7 | -2 | 4
COc1ccccc1OCCCCN1CCN(C(c2ccccc2)c2ccccc2)CC1 | -5 | -20 | 86* | 9 | -7 | 2
CC(=O)NC(c1ccccc1)c1nc(-c2cccc(C(F)(F)F)c2)cs1 (stereo not given) | 29* | 3 | -12 | -16 | -4 | 1
CCN(CC)c1ccc2c(Cl)c(Br)c(=O)oc2c1 | 73* | -17 | 78* | -7 | 49* | 53*
Cc1csc(NC(=O)c2ccc(Cn3nc(C)c(Br)c3C)o2)n1 | 14 | -10 | 14 | 4 | -2 | 17*
COC(=O)C(Cc1ccccc1)NC(=O)CNC(=O)c1ccc(Br)cc1 (stereo not given) | -6 | 14 | -19 | -4 | 0 | 1
CC(OC(=O)c1ccc(S(=O)(=O)NCc2ccco2)cc1)C(=O)Nc1ccccc1 (stereo not given) | -6 | 12 | -19 | 14 | 3 | 3
CSc1ccc(CN2CCC(C)(Oc3cccc(C#N)c3)C2)cc1 (stereo not given) | -7 | -29 | 36* | 20 | -9 | 0
COc1ccc(Cl)cc1Cn1c(C)c(C(=O)NCc2cccc(C(F)(F)F)c2)sc1=O | 24* | 4 | -17 | 2 | -6 | 0
CCCn1c(N)c(N(CCOC)C(=O)c2cc3ccccc3cc2OC)c(=O)[nH]c1=O | -7 | -3 | 12 | -17 | -3 | 0
Cc1ccc2c(c1)CCCO[C@]21O[C@H](CCO)C[C@H](O)[C@H]1O | 3 | 7 | 2 | 4 | -6 | 1
C/C(=N/NC(=O)c1ccc(Br)o1)C(C)C | 2 | -2 | 15 | 11 | -6 | 1
Cc1cccc(S(=O)(=O)NNC(=O)c2sc(C)nc2C)c1 | -4 | 6 | -6 | 14 | -4 | 3
O=C(Nc1cccc2ccccc12)N1CCc2ccccc2C1 | 20 | 4 | -1 | -8 | 1 | 0
O=C1COc2ccc(NC(=O)c3ccccc3C(=O)O)cc2N1 | 10 | 11 | -6 | 3 | -2 | 0
C[C@H](CO)N1C[C@H](C)[C@@H](CN(C)S(=O)(=O)c2ccccc2)Oc2ccc(NC(=O)C3CCCCC3)cc2C1=O | -6 | -8 | 7 | 5 | -11 | 0
Cc1ccc(C(OCC(C)(C)C[N+](C)(C)C)c2ccccc2)cc1 (stereo not given) | 19 | -34 | 99* | -15 | -13 | -1
SMILES | CHO-K1 Ca antag | M1 PAM | M1 antag | CHO-K1 Ca PAM | CHRM1 agonist | CHO-K1 Ca ag
COc1ccc(CNc2ncnc3sccc23)cc1 | 23 | -19 | 31* | -19 | -1 | 12
CCN1CCCC1CNC(=O)C(=O)NCCc1ccc(OC)c(OC)c1 (stereo not given) | -8 | 0 | 2 | 7 | -13 | 1
CC(C)(C)C(=O)NC(=S)NNC(=O)c1ccc(-c2ccccc2)cc1 | 95* | -24 | 103* | -26 | 115* | 107*
COC(=O)c1cc(S(=O)(=O)N2CCN(c3ccc(F)cc3)CC2)cn1C | 5 | 0 | 0 | 21 | 0 | 20*
N#CC1=C(N)OC2=C(C(=O)CC(c3ccccc3)C2)C1c1ccc2c(c1)OCO2 (stereo not given) | -9 | -26 | 62* | 21 | -13 | 0
Nc1nonc1C(=O)NCCNS(=O)(=O)c1ccc(Br)cc1 | -19 | 7 | -6 | 23 | 1 | 1
CCC(C)NC(C(=O)Nc1ccc(Cl)c([N+](=O)[O-])c1)c1ccccc1 (stereo not given) | -11 | 0 | -7 | 31 | -8 | 1
O=C(Nc1ccc(Cl)cc1)Nc1ccccc1CC[N+](=O)[O-] | 24* | -21 | 11 | -14 | 0 | 10
COc1ccccc1CN(C)C[C@H]1OCc2cnnn2CCCC(=O)N([C@H](C)CO)C[C@@H]1C | 20 | 10 | -17 | -8 | 0 | 0
CCCCNC(=O)N1CCc2[nH]c3ccccc3c2C1 | 5 | 8 | -13 | -11 | 19* | 2
COc1ccccc1CN1CCN(Cc2nc(Cc3ccccc3)no2)CC1 | 1 | -7 | -3 | 3 | -14 | 0
CN(C)c1ccc(CNC(=O)c2ccc(CNc3c(N4CCCCC4)c(=O)c3=O)cc2)cc1 | 2 | 27* | -12 | 10 | -7 | 0
COc1ccc(C2/C=C\CN(C(=O)C3CCCCC3)CC(=O)N2Cc2ccc(F)cc2)cc1 (stereo not given) | -9 | 7 | -4 | 10 | -1 | 0
Fc1ccc(N2CCN(Cc3cn[nH]c3-c3ccccc3)CC2)cc1 | 4 | -7 | 14 | -11 | 1 | 0
CCOC(=O)C1CCC(CNCc2ccccc2C)CC1 (stereo not given) | -17 | -23 | 53* | 14 | -8 | 1
Cc1ccc(S(=O)(=O)Nc2ccc(Nc3ccccc3)cc2)cc1 | 8 | 4 | -6 | -8 | -1 | 0
